Bioassay records deposited in PubChem BioAssay by several laboratories.
CCHF vOTU inh – CCHFV vOTU protease inhibitors, primary screen, biochemical, Pep-AMC substrate, fluorescence; inhibition, % at 11.5 µM; AID 651958, 2012; 370,000 tested, 0.55% active; in the data active = inhibition above about 30%; note: 0% = vehicle wells with enzyme and 100% = no enzyme wells
PrPC surface inh – inhibitors of human cell surface prion protein PrPC, primary screen, cell-based, TR-FRET | inhibition, % at 13.8 µM | Major prion protein (Homo sapiens), P04156 | 370,000 tested, 0.43% active | TR-FRET read-out; in the data active = inhibition above about 24%; note: 0% = median of the test wells and 100% = reference compound wells
Vc quorum ag – inducers of Vibrio cholerae quorum light production without autoinducers, primary screen, BH1578 luxS cqsA deficient, single point. AID 588436, 2011. 350,000 tested, 0.16% active. activation, % at 18.7 µM. V. cholerae BH1578 lux reporter, luminescence, 6 h; in the data active = activation mostly above about 9.7%, no sharp cut-off
VHR inh abs – VHR1 phosphatase inhibitors, primary screen, biochemical, absorbance, uHTS. Dual specificity protein phosphatase 3 (Homo sapiens), P51452. recombinant VHR phosphatase, pNPP absorbance. inhibition, % at 13.3 µM. 290,000 tested, 0.52% active; in the data active = inhibition above about 50%
Target sequence (P51452 whole entry, looked up): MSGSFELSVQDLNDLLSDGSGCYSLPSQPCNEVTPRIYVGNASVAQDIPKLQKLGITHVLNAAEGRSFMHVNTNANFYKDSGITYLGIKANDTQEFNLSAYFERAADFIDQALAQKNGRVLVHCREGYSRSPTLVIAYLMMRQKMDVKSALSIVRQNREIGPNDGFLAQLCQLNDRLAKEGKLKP
TcdB GH inh – TcdB glycohydrolase inhibitors, primary screen, biochemical, single point, plate reader | Toxin B (Clostridioides difficile), P18177 | TcdB glycohydrolase enzymatic assay | inhibition, % at 9.99 µM | 350,000 tested, 0.24% active; in the data active = inhibition above about 10%
PriA SSB inh – inhibitors of Klebsiella pneumoniae PriA binding to SSB C-terminal tail, primary screen, biochemical, AlphaScreen. PriA–SSB C-terminal tail interaction (Klebsiella pneumoniae). AlphaScreen SSBct-PriA binding, biotinylated peptide. 430,000 tested, 0.6% active. inhibition, % at 33 µM; in the data active = inhibition mostly above about 37%, no sharp cut-off; inactive = mostly below about 20%;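 note: plate controls were negative control peptide for no effect and reference peptide for full effect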
An asterisk follows results filed as active; i = inactive; . = no result given; ! = not active in a repeat. An excerpt weighted towards active compounds, which were near 1.5% of everything screened.

SMILES	CCHF vOTU inh	PrPC surface inh	Vc quorum ag	VHR inh abs	TcdB GH inh	PriA SSB inh
COc1ccccc1NC(=O)CSc1n[nH]c(-c2ccco2)n1	1.5	-1.6	-4.8	.	2.2	-3.7
CC1=NN(c2ccccc2)C(=O)/C1=C\c1ccc(Oc2ccc([N+](=O)[O-])cc2[N+](=O)[O-])cc1	91.0*	-40.4	-0.3	4.1	1.1	21.3
CCOc1ccc(CC(=O)Nc2nc(-c3ccccn3)cs2)cc1	.	.	.	.	.	58.0*
COc1ccccc1N1COc2ccc3c(=O)c(-c4ccccc4)coc3c2C1	.	.	.	.	.	32.0*
CCOc1ccc2nc(N(CCN(C)C)C(=O)c3cc4ccccc4cc3OC)sc2c1	.	.	-5.1	-3.0	.	44.0*!
Cc1ccc2[nH]c3nc(NN)nnc3c2c1	10.7	-22.6	-1.5	-0.7	0.6	89.7*
COC(=O)c1ccc(C(=O)Nc2nnc(-c3ccc4c(c3)CCCC4)o2)cc1	.	.	.	.	.	38.0*
Cc1csc(N2CCCC2c2nc3cc(C(F)(F)F)ccc3n2CCOCCO)n1 (stereo not drawn)	-4.0	6.1	i	.	-0.3	47.9*
C[C@@H]1CCCCCCCCCCC1=O	1.3	6.4	-0.9	10.4	0.7	0.1
O=C(Nc1ccc(NC(=O)C2CCCCC2)nc1)c1ccco1	-7.9	-5.4	i	13.9	.	-13.0
O=C(CN1CC(=O)Oc2ccccc21)OCC(=O)c1ccc(Cl)cc1	.	.	.	.	.	52.6
Fc1cc(-c2ncccn2)c2ncccc2c1	.	.	.	.	.	29.6
O=S(=O)(Cc1ccc(C(F)(F)F)cc1)NCC#CCOc1ccc2c(c1)OCO2	.	.	.	.	.	-3.0
Cc1cccc(NS(=O)(=O)c2csc(C(N)=O)c2)c1C	-12.2	3.9	0.8	52.6*	1.0	-9.1
CC(=O)c1cccc(NC(=O)CCc2nnc3ccc(NCc4ccc5c(c4)OCO5)nn23)c1	5.1	-0.8	i	56.8*	0.2	-15.6
COc1ccccc1Nc1ccc(S(=O)(=O)N2CCCCC2)cc1[N+](=O)[O-]	-4.3	-2.0	0.1	16.9	1.0	63.2*
C/C=C/C(=O)Nc1cc(C)nn1-c1nc2c(c(=O)[nH]1)CCC2	.	.	.	.	.	23.0
Cn1c(C(F)(F)F)nn(Cc2ccccc2C#N)c1=O	.	.	.	.	.	-11.0
COC(=O)NN=Cc1cc(OC)c(O)c([N+](=O)[O-])c1	.	.	.	.	.	-11.6
Cc1ccc(C(N)=NOC(=O)N2c3ccccc3Sc3ccccc32)cc1	.	.	.	.	.	57.0*
CCOC(=O)c1c(NC(C)=O)sc2c1CCC(C=NCCCN(CC)CC)=C2Sc1ccccc1	.	.	20.0*	.	.	18.4
CN(C)c1ccc(-c2cc(O)c3ncccc3c2)cc1	9.3	-16.6	10.0	.	0.6	42.8
CCCCCc1cc(=O)oc2c(C(CCN3CCCCC3)c3ccc(OC)cc3)c(OC)cc(OC)c12 (stereo not drawn)	-5.2	-10.7	-0.8	18.7	2.4	11.9
Cn1c(Cn2cnc3ccccc32)nc2ccccc21	6.8	2.8	-0.3	20.0	.	-6.9
Cc1ccc(NC(=O)Nc2nc(C)c(C(=O)NCCc3ccc(Cl)cc3)s2)cc1	.	.	.	.	.	-5.0
SMILES	CCHF vOTU inh	PrPC surface inh	Vc quorum ag	VHR inh abs	TcdB GH inh	PriA SSB inh
CCN(CC)CCN(C(=O)c1ccc(C(=O)c2ccccc2)cc1)c1nc2ccc(OC)cc2s1	9.6	-1.6	-0.6	-2.1	1.1	32.1
CSc1nc2ncnc(N)c2[nH]1	-15.8	0.8	-0.7	4.8	0.0	-0.5
OCc1ccnc2c(O)cccc12	12.3	-7.6	i	13.6	.	86.6*
Cc1cc(C)cc(NC(=S)NCc2ccc3c(c2)cc(C)n3C)c1	.	.	.	.	.	60.5
CCCN1CCCc2cc(CCNS(=O)(=O)c3cc(C)c(OC)c(C)c3)ccc21	.	.	.	.	.	63.0
Nn1c(Cc2ccccc2)nn2c(=O)c3ccccc3nc12	.	.	.	.	.	-7.0
COc1ccc(Br)cc1CNC(=O)Cn1nc(C)n2cccc2c1=O	7.3	2.9	-0.3	56.3*	0.5	-13.2
C/C=C\C(=O)NCc1ccc2c(c1)cc(C)n2C	.	.	.	.	.	7.0
O=S(=O)(N=Cc1c(O)ccc2ccccc12)c1ccc(Cl)cc1	.	.	.	.	.	10.0
CCc1ccc(S(=O)(=O)/N=C2/C=C(Sc3ncn[nH]3)C(=O)c3ccccc32)cc1	.	.	-0.3	55.1*	.	.
CCS(=O)(=O)c1ccc(CC(=O)Nc2nc(-c3cc(Cl)ccc3Cl)cs2)cc1	.	.	.	.	.	-20.0
O=C(Nc1nc(-c2ccccn2)cs1)C1COc2ccccc2O1 (stereo not drawn)	5.5	16.4	-0.3	-3.3	-0.1	70.5*
CCOC(=O)/C(=N/Nc1ccc(Br)cc1)N1CC(C)OC(C)C1 (stereo not drawn)	-3.9	31.6*	.	.	34.4*	i
Cn1nnc2c(N3CC(C(=O)NCc4cccs4)C3)ncnc21	.	.	.	.	.	-4.0
COc1ccc(CC(=O)Oc2cc(C)ccc2C)cc1	-1.1	5.6	i	58.2*	0.0	-4.5
Cc1ccc([C@H]2C(C(=O)O)=C[C@@H](CC3CCCC3)N2S(=O)(=O)c2ccc(C)cc2)cc1	25.7	0.1	i	.	-0.8	7.6
CCOc1ccc([N+](=O)[O-])c(N)c1	7.2	-15.0	i	-5.6	.	-2.1
Cc1cc(C)n(-c2ccc(=O)n(CCNC(=O)c3ccc4nsnc4c3)n2)n1	.	.	.	.	.	-6.0
O=C(NCCc1cccs1)c1ccc(CS(=O)(=O)Cc2ccccc2Cl)o1	.	.	.	.	.	-1.0
CCCN1CCCc2cc(CCNS(=O)(=O)c3ccc(F)c(Cl)c3)ccc21	.	.	.	.	.	47.0*
COCCN1CCCc2ccc(N)cc21	.	.	.	.	.	79.0*
CN(C)CCCNS(=O)(=O)c1ccc(NC2CCCCCC2)c([N+](=O)[O-])c1	3.5	-46.4	0.2	52.0*	-6.5	6.0
Cc1c(N(C)S(=O)(=O)c2cc(C(=O)N3CCCC3)ccc2Cl)c(=O)n(-c2ccccc2)n1C	-5.0	-0.9	i	53.3*	-0.7	6.7
O=C(Nc1ccccc1)c1sccc1Oc1ccc([N+](=O)[O-])cc1F	5.3	-5.8	-0.3	1.2	2.7	43.9*
O=[N+]([O-])c1nn(-c2ccccc2)n(O)c1=NC1CCCCCC1	.	.	.	.	.	64.3*
SMILES	CCHF vOTU inh	PrPC surface inh	Vc quorum ag	VHR inh abs	TcdB GH inh	PriA SSB inh
Cc1ccc2c(COC(=O)c3ccccc3Br)cc(=O)oc2c1	3.2	9.1	-0.2	59.7*	0.0	-8.3
Nc1ccc(SCc2nc3cccc4c3n2CCC4)cc1	-8.6	9.0	0.9	32.2	0.2	44.3*
NS(=O)(=O)c1cccc(NC(=O)c2ccc(NS(=O)(=O)c3cccc([N+](=O)[O-])c3)cc2)c1	6.2	-9.6	i	.	12.3*	14.3
O=C(C1CC1)N1CCCC(c2nnc(-c3cccs3)o2)C1 (stereo not drawn)	.	.	.	.	.	-8.0
O=C(O)CCCn1nc(-c2ccccc2)c2ccccc21	0.8	-0.4	-0.2	23.6	0.7	-14.6
O=C1/C(=C/c2ccco2)CCc2ccccc21	-19.1	2.5	-0.3	-1.7	-0.5	-10.1
C[C@@H]1CN([C@H](C)CO)C(=O)c2cccc(N(C)C)c2O[C@@H]1CN(C)C(=O)Nc1ccc(C(F)(F)F)cc1	.	.	.	.	12.7*	.
